{
  "source": "PubChem BioAssay (EPA / NIEHS)",
  "experiment": "UKN5_HCS_SBAD2_cell_viability: Viability Assessment in the University of Konstanz (UKN) Leist Lab Neurite Outgrowth Assay in human iPSC-derived immature Dorsal Root Ganglia Neurons (UKN5) (AID 2284056)",
  "how_it_was_run": "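iPSC-derived immature peripheral neurons (SBAD2) seeded on Matrigel with CHIR99021, SU5402 and DAPT, dosed 1 h later for 24 h. Viability from Hoechst H-33342 and calcein-AM live staining, high-content imaging; bidirectional fit versus DMSO.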",
  "note": "Calls of active or inactive are those of the source. How the source made its calls: active means hit-call score of the fitted dose curve at least 0.9, where 1 is the maximum; inactive means score below 0.9.",
  "data": [
    {"smiles": "CC(=O)Oc1ccccc1C(=O)O", "values": [
      {"measurement": "outcome", "result": "inactive"}
    ]}
  ]
}
